Measurements taken from PubChem BioAssay (Tox21).
Values joined by “and” are separate entries in the source; they are usually repeats but may differ in a detail not shown here. Identical values can stand only once. Inconclusive results are not listed. Some structures have more than one record in an assay (separate samples or runs), and their calls can disagree. Active and inactive are the calls of the source. Unless noted, calls follow the shape of the dose curve; as a rule, active = well fitted curve in the direction sought with a large enough effect in the repeat runs; inconclusive = weak or mixed curves; inactive = no such curve, though single readings can be large; an effect the other way counts as inactive or inconclusive.

What was measured:
[1] = qHTS assay to test for compound auto fluorescence at 535 nm (green) in HEK293 cells (AID 720680)
[2] = qHTS assay to test for compound auto fluorescence at 460 nm (blue) in HEK293 cell free culture (AID 720681)
Procedure, shortened: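 Blue fluorescence (Ex 405/Em 460 nm, triamterene-equivalent) was read immediately after pin transfer of compound or DMSO into medium (DMEM, 10% FBS) without cells.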

[3] = qHTS assay to test for compound auto fluorescence at 535 nm (green) in HEK293 cell free culture (AID 720682)
Procedure, shortened: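 Green-channel intensity (Ex/Em 485/535 nm) was recorded from compound-treated wells containing only DMEM with 10% FBS. Fluorescein provided the equivalency standard.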

[4] = qHTS assay to test for compound auto fluorescence at 590 nm (red) in HEK293 cell free culture (AID 720683)
Procedure, shortened: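 Red-channel autofluorescence of compounds in culture medium (DMEM, 10% FBS), no cells, measured at 540/590 nm. Rose Bengal sodium is the reference fluorophore for equivalence.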

[5] = qHTS assay to test for compound auto fluorescence at 590 nm (red) in HepG2 cell free culture (AID 720684)
Procedure, shortened: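 Cell-free; medium MEM + 10% FBS; compound or DMSO added by pintool; read Ex 540/Em 590 nm; Rose Bengal sodium as red reference fluorophore.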

[6] = qHTS assay to test for compound auto fluorescence at 460 nm (blue) in HepG2 cell free culture (AID 720685)
Procedure, shortened: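 Cell-free plates of MEM plus 10% FBS received 23 nL compound or DMSO vehicle; blue-channel (405/460 nm) intensity scored against triamterene as reference fluorophore.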

[7] = qHTS assay to test for compound auto fluorescence at 535 nm (green) in HepG2 cell free culture (AID 720686)
[8] = qHTS assay to test for compound auto fluorescence at 460 nm (blue) in HepG2 cells (AID 720687)
Procedure, shortened: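 Blue-channel autofluorescence (Ex/Em 405/460 nm, triamterene-equivalent) was measured after 1 hr compound exposure at 37 C, 5% CO2. Cells were HepG2, plated overnight at 37 C in MEM plus 10% FBS.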

[9] = target: Glucocorticoid receptor (Homo sapiens) (UniProt P04150); assay: qHTS assay to identify small molecule agonists of the glucocorticoid receptor (GR) signaling pathway (AID 720691; active = well fitted activation curve with a large enough effect in the signal ratio in the repeat runs, not every such curve was filed as active; the % refers to the signal ratio); settings: GR-bla HeLa, beta-lactamase reporter ratio, 18 h; activation: at 62.4 µM (top of the series) unless noted
Chain of Glucocorticoid receptor (Homo sapiens) (P04150 whole entry, looked up): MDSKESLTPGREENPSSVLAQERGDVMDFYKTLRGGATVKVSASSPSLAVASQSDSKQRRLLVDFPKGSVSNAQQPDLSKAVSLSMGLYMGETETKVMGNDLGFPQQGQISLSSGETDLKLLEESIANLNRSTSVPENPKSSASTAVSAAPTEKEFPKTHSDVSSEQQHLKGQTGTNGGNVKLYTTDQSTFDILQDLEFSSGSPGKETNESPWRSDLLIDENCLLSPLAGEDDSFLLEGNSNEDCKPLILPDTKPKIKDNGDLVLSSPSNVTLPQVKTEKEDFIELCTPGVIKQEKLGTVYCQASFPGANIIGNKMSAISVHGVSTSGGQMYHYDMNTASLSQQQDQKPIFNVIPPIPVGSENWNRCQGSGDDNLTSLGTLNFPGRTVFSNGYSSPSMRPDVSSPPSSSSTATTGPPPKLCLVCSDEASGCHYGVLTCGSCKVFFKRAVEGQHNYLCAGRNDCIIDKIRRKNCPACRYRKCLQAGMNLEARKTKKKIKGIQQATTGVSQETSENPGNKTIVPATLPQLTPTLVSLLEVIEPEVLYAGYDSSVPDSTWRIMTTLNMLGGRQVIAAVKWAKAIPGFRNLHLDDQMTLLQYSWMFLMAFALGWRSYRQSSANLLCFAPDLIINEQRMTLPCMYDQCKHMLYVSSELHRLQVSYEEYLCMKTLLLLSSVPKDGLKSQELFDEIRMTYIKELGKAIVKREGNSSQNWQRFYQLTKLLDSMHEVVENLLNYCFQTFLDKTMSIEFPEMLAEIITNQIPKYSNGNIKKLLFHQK
Procedure, shortened: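 Compounds in DMSO, alongside positive controls, were added to GR-bla HeLa reporter cells and incubated 18 h at 37 C; GRE-driven beta-lactamase was detected by fluorescence after 2 h with FRET substrate at room temperature.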

[10] = qHTS assay for identifying genotoxic compounds that show differential cytotoxicity against isogenic chicken DT40 cell lines with known DNA damage response pathways - Rev3 mutant cell line (AID 743014); also: nearly all actives have a fitted effect of over 55% in size; also: potency is read from the fitted curve at half-maximal effect
[11] = qHTS assay for identifying genotoxic compounds that show differential cytotoxicity against isogenic chicken DT40 cell lines with known DNA damage response pathways - Rad54/Ku70 mutant cell line (AID 743015); also: nearly all actives have a fitted effect of over 60% in size; also: potency is read from the fitted curve at half-maximal effect
[12] = qHTS assay to identify small molecule antagonists of the androgen receptor (AR) signaling pathway - cell viability counter screen (AID 743033; also: nearly all actives have a fitted effect of over 45% in size; also: potency is read from the fitted curve at half-maximal effect)
[13] = target: Androgen receptor (Homo sapiens) (UniProt P10275); assay: qHTS assay to identify small molecule agonists of the androgen receptor (AR) signaling pathway using the MDA cell line (AID 743040; also: nearly all actives have a fitted effect of over 20% in size)
Chain of Androgen receptor (Homo sapiens) (P10275 whole entry, looked up): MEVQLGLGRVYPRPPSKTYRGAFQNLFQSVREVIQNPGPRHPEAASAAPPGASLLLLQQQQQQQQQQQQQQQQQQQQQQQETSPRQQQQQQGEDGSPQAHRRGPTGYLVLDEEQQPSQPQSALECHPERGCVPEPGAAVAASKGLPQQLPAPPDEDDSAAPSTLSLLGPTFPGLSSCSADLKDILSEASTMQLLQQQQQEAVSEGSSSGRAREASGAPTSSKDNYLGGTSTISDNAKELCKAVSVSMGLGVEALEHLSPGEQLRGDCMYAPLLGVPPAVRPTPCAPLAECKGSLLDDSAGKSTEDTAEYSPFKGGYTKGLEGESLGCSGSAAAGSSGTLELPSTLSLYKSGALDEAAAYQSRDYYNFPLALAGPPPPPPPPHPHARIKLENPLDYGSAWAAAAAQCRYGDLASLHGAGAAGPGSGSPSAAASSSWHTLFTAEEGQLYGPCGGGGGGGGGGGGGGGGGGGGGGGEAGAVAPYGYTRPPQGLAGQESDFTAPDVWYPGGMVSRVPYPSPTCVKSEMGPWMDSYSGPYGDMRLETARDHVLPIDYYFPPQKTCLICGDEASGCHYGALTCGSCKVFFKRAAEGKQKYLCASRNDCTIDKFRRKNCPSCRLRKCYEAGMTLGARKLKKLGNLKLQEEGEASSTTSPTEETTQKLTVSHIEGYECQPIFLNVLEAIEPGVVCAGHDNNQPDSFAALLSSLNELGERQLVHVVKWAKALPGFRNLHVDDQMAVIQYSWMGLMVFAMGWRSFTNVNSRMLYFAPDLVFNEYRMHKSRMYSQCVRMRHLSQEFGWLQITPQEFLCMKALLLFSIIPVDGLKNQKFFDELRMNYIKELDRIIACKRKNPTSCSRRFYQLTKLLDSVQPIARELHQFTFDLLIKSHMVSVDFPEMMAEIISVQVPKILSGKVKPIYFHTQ
Procedure, shortened: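 Luciferase agonist assay: 16 h compound exposure at 37C without CO2 in MDA-kb2 AR-luc cells, whose MMTV promoter responds to both AR and GR. Luminescence measured after 30 min room-temperature incubation with ONE-Glo.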

[14] = qHTS assay to identify small molecule antagonists of the androgen receptor (AR) signaling pathway using the MDA cell line - cell viability counter screen (AID 743041; also: nearly all actives have a fitted effect of over 45% in size)
Procedure, shortened: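 Viability read by CellTiter-Fluor fluorescence in the same wells as the antagonist screen, added after 15.5 h of a 16 h, 37C exposure. Human breast carcinoma MDA-kb2 AR-luc cells, compounds co-dosed with agonist R1881.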

[15] = target: Androgen receptor (Homo sapiens) (UniProt P10275); assay: qHTS assay to identify small molecule antagonists of the androgen receptor (AR) signaling pathway using the MDA cell line (AID 743042; also: nearly all actives have a fitted effect of over 55% in size)
Procedure, shortened: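 Antagonist mode: compounds plus R1881 agonist added to MDA-kb2 AR-luc cells, incubated 16 h at 37C. Luciferase reporter luminescence quantified, with multiplexed CellTiter-Fluor readout for cell viability.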

[16] = target: Glucocorticoid receptor (Homo sapiens) (UniProt P04150); assay: qHTS assay to identify small molecule antagonists of the glucocorticoid receptor (GR) signaling pathway (AID 720692; active = well fitted inhibition curve with a large enough effect in the signal ratio in the repeat runs, not every such curve was filed as active; the % refers to the signal ratio)
Procedure, shortened: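 In a 1536-well cell format, compounds were added 4 h after seeding GR-bla HeLa cells, together with dexamethasone at 5 nM final; reporter activity was measured by FRET-substrate fluorescence following 18 h at 37 C.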

[17] = qHTS assay to identify small molecule antagonists of the glucocorticoid receptor (GR) signaling pathway - cell viability counter screen (AID 720693); also: nearly all actives have a fitted effect of over 55% in size
[18] = qHTS assay for identifying genotoxic compounds that show differential cytotoxicity against isogenic chicken DT40 cell lines with known DNA damage response pathways - wild type cell line (AID 743012); also: nearly all actives have a fitted effect of over 60% in size; also: potency is read from the fitted curve at half-maximal effect
Procedure, shortened: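 Viability of DNA repair-proficient chicken DT40 cells was assessed by CellTiter-Glo luminescence following 40 h compound exposure at 37 C/5% CO2.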

[19] = target: Androgen receptor (Homo sapiens) (UniProt P10275); assay: qHTS assay to identify small molecule antagonists of the androgen receptor (AR) signaling pathway (AID 743035; active = well fitted inhibition curve with a large enough effect in the signal ratio in the repeat runs, not every such curve was filed as active; the % refers to the signal ratio)
Procedure, shortened: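 Reporter HEK293 cells were exposed to compounds and R1881 overnight (16 h, 37C); beta-lactamase activity was then quantified by FRET fluorescence.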

[20] = target: Androgen receptor (Homo sapiens) (UniProt P10275); assay: qHTS assay to identify small molecule agonists of the androgen receptor (AR) signaling pathway (AID 743036; active = well fitted activation curve with a large enough effect in the signal ratio in the repeat runs, with a control signal flat, not every such curve was filed as active; the % refers to the signal ratio)
Procedure, shortened: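 Cell-based FRET reporter assay: HEK293 line with a UAS-beta-lactamase construct, compounds added in DMSO, 16 h exposure at 37C, then 2 h substrate step at room temperature and fluorescence intensity read.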

Measured: Potency

O=c1c(-c2ccc(O)cc2)coc2cc(O)ccc12
not listed: [16] | [17] | [18] | [19] | [20]
inactive: all other assays above

OC1CCCC1
not listed: [13] | [15] | [19] | [20]
inactive: all other assays above

CCCCC(CC)COC(=O)CCCCCCCC(=O)OCC(CC)CCCC (configuration not stated)
not listed: [13] | [15] | [16] | [19] | [20]
inactive: all other assays above

Cc1cc(O)c2c(c1)C(=O)c1cc(O)cc(O)c1C2=O
inactive and 38.6 µM (active): [10]
12 µM (active) and inactive: [12]
active: [18] 27.3 µM | [11] 1.68 µM and 3.06 µM
not listed: [13] | [14] | [15] | [16] | [19] | [20]
inactive: all other assays above

COCC(C)O (configuration not stated)
not listed: [13] | [15] | [19] | [20]
inactive: all other assays above

O=C1O[C@H](CO)[C@@H](O)[C@H](O)[C@H]1O
not listed: [13] | [14] | [15] | [16] | [19] | [20]
inactive: all other assays above

CCCCCCOC(C)=O
active: [10] 54.5 µM | [11] 61.1 µM
not listed: [13] | [14] | [15] | [19] | [20]
inactive: all other assays above

CCc1ccc(O)cc1
not listed: [17]
inactive: all other assays above

CN(C)c1cccc(O)c1
not listed: [13] | [14] | [15] | [18] | [19] | [20]
inactive: all other assays above

O=Nc1ccc(O)cc1
not listed: [9] | [14]
inactive: all other assays above

Cc1cc(Cc2ccc(N)c(C)c2)ccc1N
active: [18] 61.1 µM | [10] 68.6 µM and 54.5 µM | [11] 61.1 µM and 68.6 µM
not listed: [9] | [13] | [15] | [19] | [20]
inactive: all other assays above

Oc1ccc2ccccc2c1
not listed: [16] | [17] | [19]
inactive: all other assays above

CCCCNC(N)=O
not listed: [13] | [14] | [15] | [16] | [17] | [19] | [20]
inactive: all other assays above

CC(C)(N=C=O)c1cccc(C(C)(C)N=C=O)c1
not listed: [13] | [15] | [19] | [20]
inactive: all other assays above

CCCCCCCCCCCCN
inactive and 19.3 µM (active): [11]
inactive and 15.4 µM (active): [18]
inactive and 21.7 µM (active): [10]
inactive and 54.9 µM (active): [12]
not listed: [9] | [13] | [14] | [15] | [19] | [20]
inactive: all other assays above

CCOC(=O)/C=C\C(=O)OCC
not listed: [13] | [15] | [19] | [20]
inactive: all other assays above
